Bioassay records (PubChem)
The list is not random: actives were taken first. Their share in the collection is about 6.9%.
Giardia killer – Giardia lamblia killing | Giardia lamblia trophozoite viability | activity change, % at 7.66 µM, hits read low | hit rate 0.15% among 340,000 | AID 540267; in the data active means activity change below about -80%; inconclusive means between about -30% and that limit;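 further: parasites exposed to compound for two days anaerobically before the ATP read; on the % scale 0 is the no-effect control and ±100 the full control effect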
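Media and compound were dispensed first, then trophozoites at 100 cells/well; plates sat 48 hrs at 37 deg C without oxygen before ATP luminescence reagent was added and read after 15-30 min at room temperature.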
MCF10A rerep – induces DNA re-replication in MCF 10a normal breast cells. MCF 10A DNA re-replication, Hoechst nuclear intensity, 48 h. Potency, µM (titrated, usually from 46.1 µM), for inactives: top-dose activity, positive = re-replication, most hits filed as activators. AID 624296. hit rate 2.9% among 350,000; further: potency means the concentration at half of the fitted maximal effect; % of control where 0% means no effect; nearly all actives have a fitted effect of over 50% in size
KB-V1 cytotox – kills drug-selected multidrug resistant KB-V1 cells; KB-V1 MDR cells viability, CellTiter-Glo, 72 h; Potency, µM (doses to about 46.1 µM), usual class: cytotoxic; hit rate 3.4% among 400,000; further: potency means the concentration at half of the fitted maximal effect; on the % scale 0 is the no-effect control and ±100 the full control effect; nearly all actives have a fitted effect of over 60% in size
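qHTS viability screen in drug-selected KB-V1 MDR cells: 72 h compound treatment at 37 degrees C, ATP luminescence end point.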
KB-3-1 cytotox – kills parental KB-3-1 adenocarcinoma cells. hit rate 1.4% among 400,000. Potency, µM (doses to about 46.1 µM), usual class: cytotoxic. KB-3-1 viability, CellTiter-Glo ATP luminescence, 72 h. AID 1347075; further: potency means the concentration at half of the fitted maximal effect; on the % scale 0 is the no-effect control and ±100 the full control effect; nearly all actives have a fitted effect of over 60% in size
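Cells are dispensed, compounds pinned in, plates held at 37 °C for 72 h, then CellTiter-Glo is added and luminescence read after 10 minutes. Cell line: parental KB-3-1 in phenol-red-free DMEM, 10% FBS.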
SW480 rerep – inducers of DNA re-replication in SW480 colon cancer cells; SW480 DNA re-replication, Hoechst DNA content imaging, 48 h; Potency, µM (top dose mostly 46.1 µM), for inactives: at the highest dose re-replication activation, most hits filed as activators; hit rate 1.8% among 340,000; AID 624297; further: potency means the concentration at half of the fitted maximal effect; % of control where 0% means no effect; nearly all actives have a fitted effect of over 55% in size
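Cells (250 per well) received 23 nL compound or DMSO by pin tool and were kept 48 hr at 37 C, 5% CO2. Nuclei were then stained with Hoechst for 40 min and scanned for DNA content.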
ASM inhibitor – inhibitors of human secretory acid sphingomyelinase | P17405 | placental ASM, HMU-PC fluorogenic substrate, 60 min | Potency, µM (highest dose often 57.5 µM), for inactives: at the top dose activity change, negative = inhibition, most hits filed as inhibitors | hit rate 0.006% among 340,000; further: potency means the concentration at half of the fitted maximal effect
Target sequence (P17405 47-631 limits assumed): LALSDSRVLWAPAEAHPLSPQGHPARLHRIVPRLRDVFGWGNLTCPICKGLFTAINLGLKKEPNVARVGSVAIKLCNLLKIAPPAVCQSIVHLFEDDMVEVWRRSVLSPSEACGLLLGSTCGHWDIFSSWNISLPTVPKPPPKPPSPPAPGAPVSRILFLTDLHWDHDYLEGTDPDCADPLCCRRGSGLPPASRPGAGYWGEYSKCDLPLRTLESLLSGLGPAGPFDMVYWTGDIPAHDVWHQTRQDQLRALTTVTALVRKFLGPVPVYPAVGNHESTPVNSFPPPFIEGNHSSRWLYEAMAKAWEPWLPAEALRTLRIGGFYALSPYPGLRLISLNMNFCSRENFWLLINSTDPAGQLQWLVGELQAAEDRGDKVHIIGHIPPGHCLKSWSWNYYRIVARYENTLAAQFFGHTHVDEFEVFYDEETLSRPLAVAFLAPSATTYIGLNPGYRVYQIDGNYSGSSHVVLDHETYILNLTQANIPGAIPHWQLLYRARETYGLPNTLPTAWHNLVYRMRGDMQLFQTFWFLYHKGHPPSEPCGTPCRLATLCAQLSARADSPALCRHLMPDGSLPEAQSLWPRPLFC
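Fluorogenic HMU-PC substrate (9 uM final) is turned over by placental ASM in 60 min at 37 C after a 10 min compound preincubation. Reaction ended by alkaline stop (pH 10), with fluorescence read at 386/447 nm.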
An asterisk follows results filed as active. Unless noted, the call rests on the fitted dose curve; in most records, active means well fitted curve in the direction sought with a large enough effect; inconclusive means small, poorly fitted or top-dose-only effect, or another doubt; inactive means no such curve, though single readings can be large; an effect the other way counts as inactive or inconclusive.

Results for COc1ccc(NC(=O)CSc2nnc3c(n2)[nH]c2ccc(S(=O)(=O)N(C)C)cc23)c(OC)c1 ?
Giardia killer: 8.6

Results for CCc1nnc(NC(=O)c2ccc(Cl)c(S(=O)(=O)N3CCc4ccccc43)c2)s1 ?
Giardia killer: 5.8; MCF10A rerep: 21.5%; KB-V1 cytotox: 13µM*; KB-3-1 cytotox: 20.6µM*; SW480 rerep: -6.3%; ASM inhibitor: -2.9%

What do the screens show for `CC(C)(C)c1ccc(C(=O)N2CCN(Cc3ccccc3)CC2)cc1`?
Giardia killer: 0.5; MCF10A rerep: 5.1%; KB-V1 cytotox: inactive; KB-3-1 cytotox: inactive; SW480 rerep: -5.9%; ASM inhibitor: 3.2%

Results for COc1ccc(Cl)cc1NC(=O)CN(C)C(=O)c1cccc(S(=O)(=O)N2CCN(C)CC2)c1 ?
Giardia killer: 11.5; MCF10A rerep: 10.7%; KB-V1 cytotox: 20.6µM*; KB-3-1 cytotox: inactive; SW480 rerep: 0.1%; ASM inhibitor: 3.0%

How did Cn1cc(-c2csc(C(O)(c3ccccc3)C(F)(F)F)n2)cn1 (centres undefined) do in these assays?
KB-V1 cytotox: inactive; KB-3-1 cytotox: inactive

Results for CCCCN(CC)S(=O)(=O)c1ccc(C(=O)Nc2nnc(CSC)o2)cc1 ?
Giardia killer: 0.8; MCF10A rerep: inconclusive; KB-V1 cytotox: inactive; KB-3-1 cytotox: inconclusive; SW480 rerep: inconclusive; ASM inhibitor: -1.0%

Results for CCN1CCc2c(sc(NC(=O)c3ccc(S(=O)(=O)N(CCOC)CCOC)cc3)c2C(N)=O)C1 ?
KB-V1 cytotox: inactive; KB-3-1 cytotox: inactive

What do the screens show for `O=C(C[N+]12CCCc3cccc(c31)CCC2)c1ccc2ccc3cccc4ccc1c2c34`?
KB-V1 cytotox: inactive; KB-3-1 cytotox: inconclusive

What do the screens show for `COc1cc2c(cc1NC(=O)CSc1cccc[n+]1[O-])oc1ccccc12`?
Giardia killer: -5.9; MCF10A rerep: 14.7%; KB-V1 cytotox: 11.6µM*; KB-3-1 cytotox: inconclusive; SW480 rerep: -7.0%; ASM inhibitor: 90.2%

Results for COc1ccc(NC(=O)c2ccc3c(c2)c(C)c(C)n3Cc2ccc(F)cc2)cc1 ?
KB-V1 cytotox: 8.2µM*; KB-3-1 cytotox: 11.6µM*

Results for O=C(CSC(=S)N1CCSCC1)c1ccc(Cl)cc1 ?
Giardia killer: 1.8; MCF10A rerep: inconclusive; KB-V1 cytotox: 9.2µM*; KB-3-1 cytotox: 8.2µM*; SW480 rerep: 1.6%; ASM inhibitor: -1.4%

Results for CCn1c2c(c(=N)c3c1CCC3)CCC2 ?
Giardia killer: -4.6; MCF10A rerep: 6.4%; KB-V1 cytotox: inactive; KB-3-1 cytotox: inactive; SW480 rerep: -2.7%; ASM inhibitor: 0.7%

What do the screens show for `Cc1cccc2cc(CN(CC3CCCO3)C(=S)NCc3ccco3)c(=O)[nH]c12` (centres undefined)?
Giardia killer: 5.0; MCF10A rerep: 7.2%; KB-V1 cytotox: 4.11µM*; KB-3-1 cytotox: inactive; SW480 rerep: inconclusive; ASM inhibitor: 5.5%

What do the screens show for `c1ccc(Nc2cccc3c(Nc4ccccc4)cccc23)cc1`?
Giardia killer: 12.6; MCF10A rerep: inconclusive; KB-V1 cytotox: inactive; KB-3-1 cytotox: inactive; SW480 rerep: inconclusive; ASM inhibitor: inactive

What do the screens show for `Cc1cc(NC(=O)c2ccco2)ccc1NC(=O)c1ccco1`?
Giardia killer: 34.8; MCF10A rerep: -1.9%; KB-V1 cytotox: 23.1µM*; KB-3-1 cytotox: inconclusive; SW480 rerep: -5.3%; ASM inhibitor: 1.7%

How did Cc1ccc(CC2(OCCN(C)C)CCC(C(C)(C)C)CC2)cc1 (centres undefined) do in these assays?
Giardia killer: -2.0; MCF10A rerep: inconclusive; KB-V1 cytotox: 18.4µM*; KB-3-1 cytotox: inconclusive; SW480 rerep: 24.0%; ASM inhibitor: -5.2%
